Several values for one entry are separate records, joined by “and”; a condition that tells them apart may be missing. Equal entries are not always repeated. This is part of a sample that, as a whole, favours compounds with a hit. Of some 83,000 tested, about 20% had one in any assay.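 For each line, cells grew in 96-well plates with the test compound present at a single concentration for 48 hours.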 Activity calls are given as the source filed them. The calls were made as follows: active = growth percent below 10; inactive = the rest.
Tested on: SF-295 CNS
Test: NCI-60 one-dose screen, 48 h (100 = growth as untreated, 0 = no growth, -100 = all killed)
Conditions: 10 µM unless noted

Compound	growth
COc1ccc(C/C(C)=C(/c2ccc(OCCN3CCCC3)cc2)c2ccc(OC(=O)NCc3ccccc3)cc2)cc1	95.2% (inactive)
CCN(CC)CCOc1ccc(/C(=C(\Cl)c2ccccc2)c2ccccc2)cc1	-23.1% (active)
Cc1ccc(/C=C2\COc3ccc(O)c(O)c3C2=O)cc1	33.1% (inactive)
COc1ccc2c(c1)oc1c(C)c3c(c(C)c12)C(=O)N(Nc1ccccc1)C3=O	97.1% (inactive)
CCC(=C(c1ccc(OCCCN(C)C)cc1)c1ccc(OCCCN(C)C)cc1)c1ccc(Cl)cc1	-87.4% (active)
CCOC(=O)c1c(-c2ccc(C)cc2)c(C#N)c(=O)n(-c2cccc(C(F)(F)F)c2)c1N	100% (inactive)
S=c1nc(CS)[nH]c2ccccc12	94.6% (inactive)
O=C(N/N=C/c1ccc(O)cc1O)c1cccc(Nc2ccnc(C(F)(F)F)c2)c1	20.4% (inactive)
CCN(CC)CCCN1C(=O)c2c(c(C)c3c(oc4cc(OC)ccc43)c2C)C1=O	100% (inactive)
Cc1ccc(NC(=O)c2ccc(CN3CCN(C)CC3)cc2)cc1Nc1nccc(-c2cccnc2)n1	84.9% (inactive) and 66.4% (inactive)
COc1cc(/C=C2/C=C(c3ccc(C(C)(C)C)cc3)N(CCc3ccc(S(N)(=O)=O)cc3)C2=O)cc(OC)c1OC	49.4% (inactive)
O=c1c(/C=C/c2ccco2)nnc2sc(Nc3ccc(Cl)cc3)nn12	105% (inactive)
Nc1[nH]nc(Nc2ccccc2)c1-c1nc2ccccc2s1	28.6% (inactive)
CCCCCCCCn1ccc2cc(NC(=O)CN3CCN(c4nc(C)cc(N5CCCCC5)n4)CC3)ccc21	103% (inactive)
CC/C(=C(/c1ccc(O)cc1)c1ccc(OCCN2CCCCCC2)cc1)c1ccc(Cl)cc1	87.8% (inactive)
C=C(C)[C@@H]1CC[C@]2(C(=O)N3CCN(C)CC3)CC[C@]3(C)[C@H](CC[C@@H]4[C@@]5(C)CC(CCCNC(C)=O)(CCCNC(C)=O)[C@H](OC(C)=O)C(C)(C)[C@@H]5CC[C@]43C)[C@@H]12	99.4% (inactive)
CCN(c1cc(-c2ccc(CN3CCC(/C=C/S(=O)(=O)c4ccccc4)CC3)cc2)cc(C(=O)NCc2c(C)cc(C)[nH]c2=O)c1C)C1CCOCC1	84.8% (inactive)
Nc1nc(N)c2c(n1)NC(c1ccc(Cl)cc1)CC(c1cccc(Nc3ccncc3)c1)=N2 (stereo not drawn)	64.5% (inactive)
C=C(c1ccc(C(=O)O)cc1)c1cc2c(cc1C)C(C)(C)CCC2(C)C	38.5% (inactive) and 48.8% (inactive)

Compound	growth
O=C1OCC2=C1C(c1cccc([N+](=O)[O-])c1)c1cc3c(cc1N2CCO)CCC3 (stereo not drawn)	-11.7% (active)
CCN(CC)/C([O-])=c1\cccc\c1=C1\N=C(c2ccccc2)N=C1[n+]1ccc(-c2ccccc2)cc1	100% (inactive)
Cc1nc(-n2[nH]c(=O)ccc2=O)sc1N=Nc1ccccc1	99.3% (inactive)
Cc1ccc(-c2nc3nc(-c4ccccc4)nc(N4CCCNCC4)c3o2)cc1	-87.3% (active)
O=C([C@H]1C[C@H]1c1ccc(S(F)(F)(F)(F)F)cc1)N1CCN(c2cc(Cl)ccc2C(F)(F)F)CC1	92.6% (inactive)
OB(O)c1ccsc1-c1nc2ccc3[nH]ncc3c2c2c1CCCC2	69.6% (inactive)
CC[C@]12CN3CCc4c([nH]c5ccccc45)[C@@](C(=O)OC)(c4cc5c(cc4OC)N(C)[C@H]4[C@@](O)(C(=O)OC)[C@H](OC(C)=O)[C@]6(CC)C=CCN7CC[C@]54[C@@H]76)CC(C3)[C@H]1O2 (stereo partly drawn)	-22.9% (active)
COC(=O)N/N=C/c1c[n+]([O-])c2ccccc2[n+]1[O-]	93.4% (inactive)
Cn1ccnc1CN1CCSC(C(=O)Nc2ccccc2)C1 (stereo not drawn)	92.9% (inactive)
CCNC(=O)Oc1ccc(/C(=C(/C)Cc2ccc(OC)cc2)c2ccc(OCCN(CC)CC)cc2)cc1	40.8% (inactive)
Cc1ccc(-c2nc(C#N)c(S(=O)(=O)N(C)C)o2)cc1	100% (inactive)
COCCn1cc(-c2nc(-c3cn(CCOC)c4ncccc34)cs2)c2ccccc21	91.4% (inactive)
Nc1nc2ccccc2c2c(=O)c3ccc(Cl)cc3sc12	101% (inactive)
CC[C@]1(O)CC2CN(CCc3c([nH]c4ccccc34)C(C(=O)OC)(c3cc4c(cc3OC)N(C=O)[C@H]3[C@@](O)(C(=O)OC)[C@H](OC(C)=O)[C@]5(CC)[C@@H]6C[C@@H]6CN6CC[C@]43[C@@H]65)C2)C1 (stereo partly drawn)	-4.56% (active)
CN1CCN(CCCN2c3ccccc3Sc3ccc(Cl)cc32)CC1	85.7% (inactive) and 82.5% (inactive)
Nc1ncc(-c2ccc3ncnc(N4CCc5ccc(Cl)cc54)c3c2)cc1C(F)(F)F	19.3% (inactive)
CC(C)(C)c1cc(NC(=O)Nc2ccc(-c3cn4c(n3)sc3cc(OCCN5CCOCC5)ccc34)cc2)no1	-58.7% (active) and 16.4% (inactive)
CC1(Cc2ccccc2)CC2=C(C(=O)O1)C(c1ccccc1)NC(=O)N2 (stereo not drawn)	104% (inactive)
COc1cc(C=O)ccc1Oc1ccc([N+](=O)[O-])cc1[N+](=O)[O-]	108% (inactive)
